# Data: PubChem BioAssay (NCI)
# The panel holds about 79,000 compounds, 15% with a hit somewhere; the sample as a whole holds those more often. Values without a mark were called inactive. Cut-off read from the data, not from the text of the source: active = growth inhibition above about 70%; inactive = the rest.
# Experiment: NCI Yeast Anticancer Drug Screen. Data for the mlh1 rad18 strain (AID 175)
# Conditions: S. cerevisiae mlh1 rad18 strain growth inhibition; at 50.0 µM; hits give high values
# Procedure, shortened: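 In this whole-cell yeast screen, a strain with altered DNA damage repair is challenged with compound, and its growth is measured against matched vehicle-treated controls.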
row,SMILES,growth inhibition [%]
1,CC(C)CCNC(=O)CS(=O)(=O)c1ccc(N)cc1,-8.55
2,CCCCCCC1N(C(C#N)c2ccccc2)CCCN1C(C#N)c1ccccc1 (configuration not stated),36.4
3,NNC(=O)CCCO,8.25
4,O=P(O)(c1cc(Cl)cc(Cl)c1)c1cc(Cl)cc(Cl)c1,-4.5
5,CC(=O)OC1CN(c2ccccc2)CC(OC(C)=O)CN(c2ccccc2)C1 (configuration not stated),31.8
6,CC(C)NCCN,23.4
7,Cc1cc(N=Nc2c(O)c3ccccc3[nH]c2=O)ccc1N=Nc1ccc(C(=O)O)cc1,-8.05
8,Cc1ccc(S(=O)(=O)NCCC(Cl)(Cl)Cl)cc1,27.7
9,Cc1ccc(S(=O)(=O)c2ccc(C)cc2C(=O)O)cc1,-22.4
10,Cc1ccc(C(=O)Nc2ccc(CP(=O)(O)O)cc2CP(=O)(O)O)cc1N,1.8
11,CC(=O)Nc1cc(C)c(C(=O)O)c(C)c1,-21.4
12,CCc1c(Cc2[nH]c(C=O)c(C)c2CC)[nH]c(C=O)c1C,3.8
13,COc1cc(C2=N/C(=C\c3cccc([N+](=O)[O-])c3)C(=O)O2)cc(OC)c1OC,-22.5
14,Cc1cccc2c1C(=O)OC2(c1cccc2ccccc12)c1cccc2ccccc12,1.6
15,CCN(CC)CCOc1ccc(/C=C(\C#N)c2ccc(OCCN(CC)CC)cc2)cc1,18
16,O=C1CC(=O)N2C=CC=CC2N1 (configuration not stated),-13.5
17,S=c1[nH]c2ccccc2n1CCc1ccncc1,3.5
